Experimental data from the supplement of paper PMC11732987, “Enantioselective OTUD7B fragment discovery through chemoproteomics screening and high-throughput optimisation” (Communications Chemistry, 2025).

How the values were obtained:
Assay in all cases: log2 ratio of Biotin-Ahx-Ub-VS probe labelling (fragment/DMSO); higher = less target engagement (more negative = stronger competition), active = hit call of the paper (q ≤ 0.05, log2 ratio ≤ -1)
Details in all cases: compound concentration: 200 uM; treatment time: 3 h
USP9X = USP9X (UniProt Q93008)
Outline: (§1)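 HEK293T lysate (495 µg per sample, in Tris/CHAPS/IGEPAL buffer with protease inhibitors) was exposed in triplicate for 3 h to fragment at 200 µM or to vehicle, then to Biotin-Ahx-Ub-VS at 0.5 µM final for 1 h. Labelled DUBs were enriched on NeutrAvidin, digested with LysC and trypsin, and analysed by diaPASEF LC-MS/MS. Spectronaut label-free quantities were normalised to the global median, and values are average log2 ratios of fragment over vehicle from an unpaired t-test. Only proteins with ≥2 unique peptides were used.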

UniProt O00487 = biological target: UniProt O00487
Outline: as §1

UniProt O00507 = biological target: UniProt O00507
Outline: as §1

UniProt P51784 = biological target: UniProt P51784
Outline: as §1

UniProt Q5T2D3 = biological target: T1, UniProt Q5T2D3
T1 sequence (whole entry): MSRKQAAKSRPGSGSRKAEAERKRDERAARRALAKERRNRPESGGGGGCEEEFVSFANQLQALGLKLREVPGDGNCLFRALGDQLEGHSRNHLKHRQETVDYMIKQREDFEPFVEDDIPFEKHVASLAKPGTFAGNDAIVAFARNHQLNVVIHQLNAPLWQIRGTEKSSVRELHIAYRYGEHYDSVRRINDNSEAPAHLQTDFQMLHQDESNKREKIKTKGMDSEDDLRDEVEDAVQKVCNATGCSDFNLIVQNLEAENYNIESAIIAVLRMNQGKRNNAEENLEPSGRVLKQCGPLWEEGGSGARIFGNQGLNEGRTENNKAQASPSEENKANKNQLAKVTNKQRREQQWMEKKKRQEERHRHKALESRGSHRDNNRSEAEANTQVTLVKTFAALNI
Outline: as §1

UniProt Q8TE49 = biological target: T2, UniProt Q8TE49
T2 sequence (whole entry): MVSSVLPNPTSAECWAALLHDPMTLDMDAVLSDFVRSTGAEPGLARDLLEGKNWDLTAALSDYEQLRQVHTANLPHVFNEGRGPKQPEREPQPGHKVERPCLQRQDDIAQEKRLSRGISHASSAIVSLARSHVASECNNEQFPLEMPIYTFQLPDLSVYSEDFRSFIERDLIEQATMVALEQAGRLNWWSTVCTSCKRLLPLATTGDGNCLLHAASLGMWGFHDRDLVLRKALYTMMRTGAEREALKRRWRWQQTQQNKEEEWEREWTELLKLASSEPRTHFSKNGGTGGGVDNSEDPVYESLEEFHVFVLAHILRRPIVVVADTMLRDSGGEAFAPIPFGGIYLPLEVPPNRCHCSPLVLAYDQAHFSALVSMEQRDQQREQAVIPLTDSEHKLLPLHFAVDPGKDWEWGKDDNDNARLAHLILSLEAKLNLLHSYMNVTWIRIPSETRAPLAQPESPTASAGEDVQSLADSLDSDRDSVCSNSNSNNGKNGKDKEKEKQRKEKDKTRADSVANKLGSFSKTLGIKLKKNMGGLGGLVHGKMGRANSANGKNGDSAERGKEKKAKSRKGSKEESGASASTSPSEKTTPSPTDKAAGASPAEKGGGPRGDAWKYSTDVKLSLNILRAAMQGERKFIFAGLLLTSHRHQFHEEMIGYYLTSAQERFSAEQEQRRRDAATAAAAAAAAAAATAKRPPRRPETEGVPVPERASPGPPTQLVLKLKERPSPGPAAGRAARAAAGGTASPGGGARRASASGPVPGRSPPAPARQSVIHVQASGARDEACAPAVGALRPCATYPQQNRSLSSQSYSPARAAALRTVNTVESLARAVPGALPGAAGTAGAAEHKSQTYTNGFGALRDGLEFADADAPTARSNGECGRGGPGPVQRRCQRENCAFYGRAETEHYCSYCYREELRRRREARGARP
Outline: as §1

UniProt Q9P2H5 = biological target: T3, UniProt Q9P2H5
T3 sequence (whole entry): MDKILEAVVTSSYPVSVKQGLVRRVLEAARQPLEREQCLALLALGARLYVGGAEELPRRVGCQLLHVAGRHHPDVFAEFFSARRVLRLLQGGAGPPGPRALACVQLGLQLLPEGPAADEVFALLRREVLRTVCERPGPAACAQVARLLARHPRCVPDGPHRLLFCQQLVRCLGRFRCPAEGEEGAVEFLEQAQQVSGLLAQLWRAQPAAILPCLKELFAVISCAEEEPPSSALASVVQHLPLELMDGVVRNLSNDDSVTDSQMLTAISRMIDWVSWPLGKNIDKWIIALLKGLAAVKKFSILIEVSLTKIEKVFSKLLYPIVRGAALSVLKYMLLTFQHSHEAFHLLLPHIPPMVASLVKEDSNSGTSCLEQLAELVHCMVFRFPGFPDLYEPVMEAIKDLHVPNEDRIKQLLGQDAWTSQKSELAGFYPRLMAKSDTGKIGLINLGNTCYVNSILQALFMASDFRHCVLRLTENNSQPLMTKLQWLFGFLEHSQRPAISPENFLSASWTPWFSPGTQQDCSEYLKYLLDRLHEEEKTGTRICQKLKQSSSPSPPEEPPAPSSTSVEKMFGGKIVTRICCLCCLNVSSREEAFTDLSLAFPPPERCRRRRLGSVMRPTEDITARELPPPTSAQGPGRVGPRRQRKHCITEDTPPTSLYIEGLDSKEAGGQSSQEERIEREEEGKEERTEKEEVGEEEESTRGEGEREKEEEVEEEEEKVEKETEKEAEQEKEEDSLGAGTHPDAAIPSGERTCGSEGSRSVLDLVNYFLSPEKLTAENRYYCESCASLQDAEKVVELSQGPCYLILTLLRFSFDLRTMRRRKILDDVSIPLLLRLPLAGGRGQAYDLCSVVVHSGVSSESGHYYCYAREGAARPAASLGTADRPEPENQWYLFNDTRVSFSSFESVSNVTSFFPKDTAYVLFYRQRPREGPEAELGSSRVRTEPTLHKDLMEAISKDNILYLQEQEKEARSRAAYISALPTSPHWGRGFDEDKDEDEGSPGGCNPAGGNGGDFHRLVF
Outline: as §1

UniProt Q9UGI0 = biological target: T4, UniProt Q9UGI0
T4 sequence (whole entry): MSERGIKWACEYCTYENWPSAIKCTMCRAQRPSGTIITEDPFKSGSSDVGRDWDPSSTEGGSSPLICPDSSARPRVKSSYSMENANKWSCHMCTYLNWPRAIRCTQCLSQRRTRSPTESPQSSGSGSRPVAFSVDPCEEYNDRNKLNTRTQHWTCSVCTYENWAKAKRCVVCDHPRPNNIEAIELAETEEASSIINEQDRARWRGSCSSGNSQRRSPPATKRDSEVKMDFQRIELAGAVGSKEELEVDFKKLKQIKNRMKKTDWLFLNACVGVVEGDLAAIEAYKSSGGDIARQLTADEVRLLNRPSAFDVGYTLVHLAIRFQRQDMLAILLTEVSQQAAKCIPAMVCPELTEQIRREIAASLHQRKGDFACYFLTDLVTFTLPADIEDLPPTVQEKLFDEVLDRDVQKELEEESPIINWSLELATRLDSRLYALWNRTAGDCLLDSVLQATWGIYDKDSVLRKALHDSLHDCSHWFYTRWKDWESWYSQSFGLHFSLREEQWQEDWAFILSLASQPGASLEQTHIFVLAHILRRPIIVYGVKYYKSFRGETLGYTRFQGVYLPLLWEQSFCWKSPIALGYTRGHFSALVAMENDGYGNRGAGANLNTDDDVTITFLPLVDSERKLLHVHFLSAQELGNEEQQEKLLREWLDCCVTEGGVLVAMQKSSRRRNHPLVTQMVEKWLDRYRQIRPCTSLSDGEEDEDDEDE
Outline: as §1

YOD1 = biological target: T5, YOD1 (UniProt Q5VVQ6)
T5 sequence (whole entry): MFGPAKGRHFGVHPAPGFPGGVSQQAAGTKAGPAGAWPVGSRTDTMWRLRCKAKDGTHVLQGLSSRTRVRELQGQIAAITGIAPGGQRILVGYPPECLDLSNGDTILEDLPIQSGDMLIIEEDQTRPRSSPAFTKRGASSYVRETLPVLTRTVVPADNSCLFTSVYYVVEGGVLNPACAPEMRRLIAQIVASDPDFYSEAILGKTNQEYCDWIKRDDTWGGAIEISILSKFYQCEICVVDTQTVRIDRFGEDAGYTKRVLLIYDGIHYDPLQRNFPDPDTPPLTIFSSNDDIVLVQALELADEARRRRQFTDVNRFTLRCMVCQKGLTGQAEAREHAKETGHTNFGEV
Outline: as §1

Measured: log2 ratio of Biotin-Ahx-Ub-VS probe labelling

Chain of UniProt O00487 (O00487 whole entry): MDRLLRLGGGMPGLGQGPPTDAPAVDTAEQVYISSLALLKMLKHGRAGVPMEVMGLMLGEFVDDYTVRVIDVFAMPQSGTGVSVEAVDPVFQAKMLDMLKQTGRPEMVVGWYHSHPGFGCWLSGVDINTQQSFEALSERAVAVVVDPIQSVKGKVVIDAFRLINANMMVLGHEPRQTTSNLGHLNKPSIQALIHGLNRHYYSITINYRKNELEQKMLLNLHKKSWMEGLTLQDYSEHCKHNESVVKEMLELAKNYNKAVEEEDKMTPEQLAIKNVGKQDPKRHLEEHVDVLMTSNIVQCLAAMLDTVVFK
Chain of UniProt O00507 (O00507 whole entry): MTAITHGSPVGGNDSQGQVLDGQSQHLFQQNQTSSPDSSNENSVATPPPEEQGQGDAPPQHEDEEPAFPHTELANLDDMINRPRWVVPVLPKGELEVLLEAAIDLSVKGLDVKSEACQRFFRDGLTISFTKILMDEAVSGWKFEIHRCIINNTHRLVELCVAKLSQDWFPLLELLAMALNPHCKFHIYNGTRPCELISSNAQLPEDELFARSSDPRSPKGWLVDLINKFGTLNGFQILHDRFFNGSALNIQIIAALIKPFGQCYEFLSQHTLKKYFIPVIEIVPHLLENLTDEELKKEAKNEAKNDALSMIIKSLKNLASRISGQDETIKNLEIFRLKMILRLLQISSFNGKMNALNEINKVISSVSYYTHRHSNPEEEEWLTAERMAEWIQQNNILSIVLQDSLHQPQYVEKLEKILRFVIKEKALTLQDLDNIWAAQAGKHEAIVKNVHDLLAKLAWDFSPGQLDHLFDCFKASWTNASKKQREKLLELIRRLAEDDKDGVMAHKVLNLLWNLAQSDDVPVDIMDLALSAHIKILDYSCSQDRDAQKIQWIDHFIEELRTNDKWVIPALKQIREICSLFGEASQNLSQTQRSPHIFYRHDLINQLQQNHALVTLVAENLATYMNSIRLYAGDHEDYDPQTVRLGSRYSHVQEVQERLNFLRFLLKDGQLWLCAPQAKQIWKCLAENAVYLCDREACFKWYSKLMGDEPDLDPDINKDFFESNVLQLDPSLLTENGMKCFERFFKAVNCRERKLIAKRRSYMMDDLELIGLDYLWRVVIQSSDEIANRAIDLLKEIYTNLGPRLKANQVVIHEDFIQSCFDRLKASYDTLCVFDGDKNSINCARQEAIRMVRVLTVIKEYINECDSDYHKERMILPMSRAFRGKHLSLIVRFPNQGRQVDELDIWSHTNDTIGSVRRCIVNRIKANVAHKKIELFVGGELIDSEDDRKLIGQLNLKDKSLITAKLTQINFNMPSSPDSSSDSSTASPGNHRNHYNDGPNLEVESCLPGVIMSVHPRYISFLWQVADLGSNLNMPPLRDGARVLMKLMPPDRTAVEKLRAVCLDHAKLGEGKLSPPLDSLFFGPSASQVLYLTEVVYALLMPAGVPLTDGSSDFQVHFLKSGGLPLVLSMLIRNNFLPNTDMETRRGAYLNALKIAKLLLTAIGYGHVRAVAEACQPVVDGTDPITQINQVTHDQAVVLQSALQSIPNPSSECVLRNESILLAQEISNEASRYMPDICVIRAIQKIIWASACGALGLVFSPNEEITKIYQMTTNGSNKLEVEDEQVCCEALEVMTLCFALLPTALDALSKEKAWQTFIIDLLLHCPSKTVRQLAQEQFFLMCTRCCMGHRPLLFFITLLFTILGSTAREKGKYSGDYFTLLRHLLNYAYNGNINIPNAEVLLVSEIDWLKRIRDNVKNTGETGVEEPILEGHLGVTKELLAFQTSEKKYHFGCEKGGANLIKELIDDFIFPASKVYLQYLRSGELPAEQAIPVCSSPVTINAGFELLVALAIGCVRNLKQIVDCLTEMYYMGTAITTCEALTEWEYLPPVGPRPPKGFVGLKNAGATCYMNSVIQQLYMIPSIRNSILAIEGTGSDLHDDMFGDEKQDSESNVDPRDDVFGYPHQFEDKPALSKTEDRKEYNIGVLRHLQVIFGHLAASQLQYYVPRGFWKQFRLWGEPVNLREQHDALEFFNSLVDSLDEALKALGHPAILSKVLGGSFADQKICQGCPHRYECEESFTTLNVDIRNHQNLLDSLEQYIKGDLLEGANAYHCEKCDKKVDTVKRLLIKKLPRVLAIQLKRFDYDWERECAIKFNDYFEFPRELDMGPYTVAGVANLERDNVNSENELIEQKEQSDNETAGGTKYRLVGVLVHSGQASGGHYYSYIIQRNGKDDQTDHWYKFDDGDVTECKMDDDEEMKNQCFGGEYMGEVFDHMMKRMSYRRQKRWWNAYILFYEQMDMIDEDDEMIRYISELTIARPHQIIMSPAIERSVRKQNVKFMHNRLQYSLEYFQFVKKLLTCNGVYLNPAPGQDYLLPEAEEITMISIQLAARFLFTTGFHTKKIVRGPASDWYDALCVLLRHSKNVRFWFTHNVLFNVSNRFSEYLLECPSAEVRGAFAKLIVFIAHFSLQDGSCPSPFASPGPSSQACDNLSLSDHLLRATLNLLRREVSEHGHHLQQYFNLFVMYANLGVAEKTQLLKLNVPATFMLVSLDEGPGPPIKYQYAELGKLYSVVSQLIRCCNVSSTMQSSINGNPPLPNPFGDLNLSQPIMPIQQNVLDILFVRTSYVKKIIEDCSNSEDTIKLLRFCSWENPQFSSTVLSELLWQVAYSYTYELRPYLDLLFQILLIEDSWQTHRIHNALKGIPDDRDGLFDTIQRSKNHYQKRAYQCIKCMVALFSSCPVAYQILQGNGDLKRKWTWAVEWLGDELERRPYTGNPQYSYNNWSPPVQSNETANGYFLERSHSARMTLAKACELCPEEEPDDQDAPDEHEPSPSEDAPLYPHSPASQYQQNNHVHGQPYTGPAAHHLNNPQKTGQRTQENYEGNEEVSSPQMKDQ
Chain of UniProt P51784 (P51784 whole entry): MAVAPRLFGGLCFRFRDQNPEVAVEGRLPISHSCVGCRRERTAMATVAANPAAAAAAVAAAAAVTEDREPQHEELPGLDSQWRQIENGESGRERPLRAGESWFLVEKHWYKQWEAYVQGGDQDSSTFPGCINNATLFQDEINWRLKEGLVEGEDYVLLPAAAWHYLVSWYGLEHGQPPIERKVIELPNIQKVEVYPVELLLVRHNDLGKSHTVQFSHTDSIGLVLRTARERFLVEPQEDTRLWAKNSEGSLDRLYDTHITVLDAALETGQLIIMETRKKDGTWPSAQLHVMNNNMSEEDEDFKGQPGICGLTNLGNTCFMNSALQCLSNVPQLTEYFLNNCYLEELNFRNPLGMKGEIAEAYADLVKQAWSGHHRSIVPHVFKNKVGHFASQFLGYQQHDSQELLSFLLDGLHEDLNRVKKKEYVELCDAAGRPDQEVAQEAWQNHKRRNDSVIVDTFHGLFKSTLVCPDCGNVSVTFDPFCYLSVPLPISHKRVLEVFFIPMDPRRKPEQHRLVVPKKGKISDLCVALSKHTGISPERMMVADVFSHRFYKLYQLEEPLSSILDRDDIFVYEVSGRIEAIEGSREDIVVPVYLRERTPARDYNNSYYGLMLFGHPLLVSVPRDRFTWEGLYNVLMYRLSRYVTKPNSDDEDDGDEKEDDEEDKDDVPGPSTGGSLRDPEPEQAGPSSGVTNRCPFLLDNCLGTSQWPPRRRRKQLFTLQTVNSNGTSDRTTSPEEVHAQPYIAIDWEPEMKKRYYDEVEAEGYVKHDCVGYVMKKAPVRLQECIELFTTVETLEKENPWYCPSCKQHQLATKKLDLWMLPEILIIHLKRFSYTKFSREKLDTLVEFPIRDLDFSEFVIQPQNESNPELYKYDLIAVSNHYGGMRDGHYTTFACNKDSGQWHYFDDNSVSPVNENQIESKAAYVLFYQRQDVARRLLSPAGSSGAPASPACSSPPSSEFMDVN

Cc1cccc(N(CCC#N)C(=O)CCl)c1C
inactive: USP9X 0.0273 | UniProt O00487 0.0621 | UniProt O00507 0.294 | UniProt P51784 0.0536 | UniProt Q5T2D3 -0.0559 | UniProt Q9P2H5 -0.386 | UniProt Q9UGI0 -0.934 | YOD1 0.144
active: UniProt Q8TE49 -1.26
